# According to article PMC11062922 (Nature Chemical Biology, 2023):
# Read-outs that look alike come from different tables or passages of the source.
# What was measured:
# IRAK4 = conditions: read-out: apparent Kd, n = 1
# LATS1 = conditions: read-out: apparent Kd, n = 1
substance,measurement,setting,value
Lestaurtinib,potency estimated from few doses,"IRAK4; compound concentrations:100 nM and 1000 nM (sheet 'Lestaurtinib' of Supplementary Table 1),run:Lestaurtinib_03252_R1,Plate:MR032",95.9 nM
same,potency estimated from few doses,"IRAK4; compound concentrations:100 nM and 1000 nM (sheet 'Lestaurtinib' of Supplementary Table 1),run:Lestaurtinib_03260_R2,Plate:MR033",132 nM
same,potency estimated from few doses,"IRAK4; compound concentrations:100 nM and 1000 nM (sheet 'Lestaurtinib' of Supplementary Table 1),run:Lestaurtinib_03260_R3,Plate:MR033",85.1 nM
same,potency estimated from few doses,"LATS1; compound concentrations:100 nM and 1000 nM (sheet 'Lestaurtinib' of Supplementary Table 1),run:Lestaurtinib_02339_R1,Plate:MR001",27.8 nM
same,potency estimated from few doses,"LATS1; compound concentrations:100 nM and 1000 nM (sheet 'Lestaurtinib' of Supplementary Table 1),run:Lestaurtinib_02339_R2,Plate:MR001",31.4 nM
same,potency estimated from few doses,"LATS1; compound concentrations:100 nM and 1000 nM (sheet 'Lestaurtinib' of Supplementary Table 1),run:Lestaurtinib_02339_R3,Plate:MR001",37.3 nM
same,potency estimated from few doses,"LATS1; compound concentrations:100 nM and 1000 nM (sheet 'Lestaurtinib' of Supplementary Table 1),run:Lestaurtinib_02364_R2,Plate:MR002",22.6 nM
same,potency estimated from few doses,"LATS1; compound concentrations:100 nM and 1000 nM (sheet 'Lestaurtinib' of Supplementary Table 1),run:Lestaurtinib_02364_R3,Plate:MR002",44.1 nM
same,potency estimated from few doses,"LATS1; compound concentrations:100 nM and 1000 nM (sheet 'Lestaurtinib' of Supplementary Table 1),run:Lestaurtinib_02367_R1,Plate:MR003",27.8 nM
same,potency estimated from few doses,"LATS1; compound concentrations:100 nM and 1000 nM (sheet 'Lestaurtinib' of Supplementary Table 1),run:Lestaurtinib_02367_R2,Plate:MR003",40.3 nM
same,potency estimated from few doses,"LATS1; compound concentrations:100 nM and 1000 nM (sheet 'Lestaurtinib' of Supplementary Table 1),run:Lestaurtinib_02367_R3,Plate:MR003",22.1 nM
same,potency estimated from few doses,"LATS1; compound concentrations:100 nM and 1000 nM (sheet 'Lestaurtinib' of Supplementary Table 1),run:Lestaurtinib_02381_R1,Plate:MR004",27 nM
same,potency estimated from few doses,"LATS1; compound concentrations:100 nM and 1000 nM (sheet 'Lestaurtinib' of Supplementary Table 1),run:Lestaurtinib_02407_R1,Plate:MR005",39.5 nM
same,potency estimated from few doses,"LATS1; compound concentrations:100 nM and 1000 nM (sheet 'Lestaurtinib' of Supplementary Table 1),run:Lestaurtinib_02407_R2,Plate:MR005",27.7 nM
same,potency estimated from few doses,"LATS1; compound concentrations:100 nM and 1000 nM (sheet 'Lestaurtinib' of Supplementary Table 1),run:Lestaurtinib_02422_R1,Plate:MR006",34.2 nM
same,potency estimated from few doses,"LATS1; compound concentrations:100 nM and 1000 nM (sheet 'Lestaurtinib' of Supplementary Table 1),run:Lestaurtinib_02422_R3,Plate:MR006",34.2 nM
same,potency estimated from few doses,"LATS1; compound concentrations:100 nM and 1000 nM (sheet 'Lestaurtinib' of Supplementary Table 1),run:Lestaurtinib_02437_R1,Plate:MR007",35 nM
same,potency estimated from few doses,"LATS1; compound concentrations:100 nM and 1000 nM (sheet 'Lestaurtinib' of Supplementary Table 1),run:Lestaurtinib_02437_R2,Plate:MR007",27 nM
same,potency estimated from few doses,"LATS1; compound concentrations:100 nM and 1000 nM (sheet 'Lestaurtinib' of Supplementary Table 1),run:Lestaurtinib_02437_R3,Plate:MR007",0.206 nM
same,potency estimated from few doses,"LATS1; compound concentrations:100 nM and 1000 nM (sheet 'Lestaurtinib' of Supplementary Table 1),run:Lestaurtinib_02438_R3,Plate:MR008",29 nM
same,potency estimated from few doses,"LATS1; compound concentrations:100 nM and 1000 nM (sheet 'Lestaurtinib' of Supplementary Table 1),run:Lestaurtinib_02443_R2,Plate:MR009",30.6 nM
same,potency estimated from few doses,"LATS1; compound concentrations:100 nM and 1000 nM (sheet 'Lestaurtinib' of Supplementary Table 1),run:Lestaurtinib_02443_R3,Plate:MR009",38.6 nM
same,potency estimated from few doses,"LATS1; compound concentrations:100 nM and 1000 nM (sheet 'Lestaurtinib' of Supplementary Table 1),run:Lestaurtinib_02482_R1,Plate:MR011",38.1 nM
same,potency estimated from few doses,"LATS1; compound concentrations:100 nM and 1000 nM (sheet 'Lestaurtinib' of Supplementary Table 1),run:Lestaurtinib_02482_R2,Plate:MR011",32.7 nM
same,potency estimated from few doses,"LATS1; compound concentrations:100 nM and 1000 nM (sheet 'Lestaurtinib' of Supplementary Table 1),run:Lestaurtinib_02482_R3,Plate:MR011",46 nM
same,potency estimated from few doses,"LATS1; compound concentrations:100 nM and 1000 nM (sheet 'Lestaurtinib' of Supplementary Table 1),run:Lestaurtinib_02572_R1,Plate:MR015",18 nM
same,potency estimated from few doses,"LATS1; compound concentrations:100 nM and 1000 nM (sheet 'Lestaurtinib' of Supplementary Table 1),run:Lestaurtinib_02572_R2,Plate:MR015",23.5 nM
same,potency estimated from few doses,"LATS1; compound concentrations:100 nM and 1000 nM (sheet 'Lestaurtinib' of Supplementary Table 1),run:Lestaurtinib_02572_R3,Plate:MR015",22.5 nM
same,potency estimated from few doses,"LATS1; compound concentrations:100 nM and 1000 nM (sheet 'Lestaurtinib' of Supplementary Table 1),run:Lestaurtinib_02577_R1,Plate:MR016",36.6 nM
same,potency estimated from few doses,"LATS1; compound concentrations:100 nM and 1000 nM (sheet 'Lestaurtinib' of Supplementary Table 1),run:Lestaurtinib_02577_R2,Plate:MR016",51.4 nM
same,potency estimated from few doses,"LATS1; compound concentrations:100 nM and 1000 nM (sheet 'Lestaurtinib' of Supplementary Table 1),run:Lestaurtinib_02577_R3,Plate:MR016",63.8 nM
same,potency estimated from few doses,"LATS1; compound concentrations:100 nM and 1000 nM (sheet 'Lestaurtinib' of Supplementary Table 1),run:Lestaurtinib_02584_R2,Plate:MR017",50.1 nM
same,potency estimated from few doses,"LATS1; compound concentrations:100 nM and 1000 nM (sheet 'Lestaurtinib' of Supplementary Table 1),run:Lestaurtinib_02584_R3,Plate:MR017",45.2 nM
same,potency estimated from few doses,"LATS1; compound concentrations:100 nM and 1000 nM (sheet 'Lestaurtinib' of Supplementary Table 1),run:Lestaurtinib_02601_R2,Plate:MR018",79.1 nM
same,potency estimated from few doses,"LATS1; compound concentrations:100 nM and 1000 nM (sheet 'Lestaurtinib' of Supplementary Table 1),run:Lestaurtinib_02601_R3,Plate:MR018",55.9 nM
same,potency estimated from few doses,"LATS1; compound concentrations:100 nM and 1000 nM (sheet 'Lestaurtinib' of Supplementary Table 1),run:Lestaurtinib_02606_R1,Plate:MR019",39.1 nM
same,potency estimated from few doses,"LATS1; compound concentrations:100 nM and 1000 nM (sheet 'Lestaurtinib' of Supplementary Table 1),run:Lestaurtinib_02606_R2,Plate:MR019",35.8 nM
